An excerpt weighted towards active compounds, which were near 27% of everything screened.
Cav3 T inh: Cav3.2 calcium influx blockers – cell-based, Fluo-4 calcium fluorescence, FDSS, MLSMR library, primary screen. B-score at 10 µM. Voltage-dependent T-type calcium channel subunit alpha-1H (Homo sapiens), O95180. AID 449739, 2010. Cav3.2-expressing cells; active compounds read low. actives 4% (n = 100,000);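 active means single-dose well whose peak fluorescence ratio is a statistical outlier from its plate by either plate-standardised score or position-corrected B-score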
CYP2C19 inhib: blockers of cytochrome P450 2C19 activity – biochemical, luminescence, ADME assay, primary screen; inhibition, % at 5 µM; actives 21% (n = 96,000); P33261; CYP2C19 Supersomes, luciferin-H EGE luminescence, 30 min;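 active means CYP2C19 inhibition above a set limit at 5 µM in the primary screen, cut at about 50% in these data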
CYP2C9 inhib: blockers of cytochrome P450 2C9 activity – biochemical, luminescence, ADME assay, primary screen; actives 20% (n = 96,000); CYP2C9 Supersomes, luciferin-H conversion; inhibition, % at 5 µM; P11712;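 active means blocking of liver enzyme CYP2C9 beyond about 50% at 5 µM, limit read from the data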
CYP2C19 activ: human CYP2C19 activators, primary screen, biochemical, luminescence. recombinant CYP2C19, luciferin-H EGE luminescence; active compounds read high; 0 = fully inhibited enzyme, 1 = untreated enzyme. Cytochrome P450 2C19 (Homo sapiens), P33261. 96,000 tested, under 10 active. activation factor at 5 µM;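 active means activation factor of at least 2 at 5 µM in the primary screen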
CYP2C9 act: human CYP2C9 activators, primary screen, biochemical, luminescence; activation factor at 5 µM; actives 1.4% (n = 96,000); Cytochrome P450 2C9 (Homo sapiens), P11712; recombinant CYP2C9, luciferin-H conversion; active compounds read high; factor 1 = untreated enzyme, 0 = blocked;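 active means activation factor of 2 or more for CYP2C9 at a 5 µM dose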
A number is an active result; . = inactive; / = no result shown.

SMILES | Cav3 T inh | CYP2C19 inhib | CYP2C9 inhib | CYP2C19 activ | CYP2C9 act
CC(NC(=O)CSc1ncnc2nc[nH]c12)c1ccccc1 (stereo not drawn) | . | . | 93.5 | . | .
CCOc1ccc(N(CC(=O)NC(C)(C)C)C(=O)c2ccco2)cc1 | . | . | 89.9 | . | .
COc1ccc(NC(=S)NNC(=O)C(C)n2nc(C)c([N+](=O)[O-])c2C)cc1 (stereo not drawn) | . | . | . | . | .
COc1cc(C2CC(=O)N(CC(=O)NCc3ccco3)c3ccccc3S2)cc(OC)c1OC (stereo not drawn) | . | 65 | 71 | . | .
Cc1ccc(S(=O)(=O)NCC(=O)N2CCCC2)cc1 | . | . | . | . | .
CCC(=O)Nc1cccc(NC(=O)CSc2nnnn2Cc2ccccc2)c1 | . | . | 53.3 | . | .
COc1cc2c(cc1NC(=O)CSc1nnnn1-c1ccccc1)oc1ccccc12 | . | . | . | . | .
Cc1ccc(NCc2nnc(SCC(=O)OC3CCCCC3)o2)c(C)c1 | . | . | . | . | .
CCn1c(SCC(=O)Nc2nc(C)cs2)nnc1-c1ccoc1C | . | 75 | . | . | .
C=CCSc1nc2ccccc2n1C(=O)/C=C/c1cc(OC)c(OC)c(OC)c1 | / | 55 | 78 | . | .
COc1ccc(-n2c(Cc3cccn3C)nnc2SCC(=O)Nc2ccc(C)cc2C)cc1 | -6.3 | . | . | . | .
C=CCn1c(N)c(C(=O)Nc2ccccc2OC)sc1=S | . | 78 | 85 | . | .
CCCOc1ccc(N2C(=O)CC(N3CCC(O)(c4cccc(C(F)(F)F)c4)CC3)C2=O)cc1 (stereo not drawn) | / | . | . | . | .
Cc1cc(C(F)F)n2nc(C(=O)Nc3cccnc3Cl)nc2n1 | . | . | . | . | .
Cc1c(Cc2ccccc2)c(=O)oc2cc(OC(=O)c3ccccc3)ccc12 | . | 60 | . | . | .
Cc1cccc(-c2n[nH]c(=S)n2Cc2ccccc2)c1 | . | / | / | / | /
COc1ccc(Cl)cc1N(CC(=O)Nc1cccc(SC)c1)S(C)(=O)=O | . | 90.6 | 71.5 | . | .
CC(=O)N1CCN(Cc2ccc(Br)s2)CC1 | . | . | . | . | .
COc1ccc2[nH]c(=O)c(CN(Cc3ccccc3)Cc3nnnn3CC3CCCO3)cc2c1 (stereo not drawn) | . | 72.3 | . | . | .
Cc1c(O)ccc(-c2[nH]ncc2-c2nc3ccccc3s2)c1O | . | 86.8 | 68.7 | . | .
O=C(CSc1ccc(-c2ccccc2)nn1)N1CCOCC1 | . | . | . | . | .
COc1cccc(C2=NOC(C(=O)Nc3cccc(C(C)=O)c3)C2)c1 (stereo not drawn) | . | . | . | . | .
Oc1ccc(Nc2nc3ccccc3nc2Nc2ccc(O)cc2)cc1 | . | 98.8 | 98.6 | . | .
COc1cccc(-c2noc(-c3cccnc3)n2)c1 | . | . | . | . | .
C=C(C)C(=O)N1CC2(CC(c3cccc(NC(=O)/C(C)=C\C)c3)=NO2)C[C@H]1C(N)=O (stereo partly drawn) | . | / | / | / | /
SMILES | Cav3 T inh | CYP2C19 inhib | CYP2C9 inhib | CYP2C19 activ | CYP2C9 act
O=C(COC(=O)c1ccc(Sc2ccccc2)c([N+](=O)[O-])c1)NC1CCCc2ccccc21 (stereo not drawn) | . | . | 88.1 | . | .
COc1ccc(C(=O)NCC23C=CC(O2)C2C(=O)N(Cc4ccccc4)C(=O)C23)cc1 (stereo not drawn) | . | 62 | . | . | .
COc1cc(OC)cc(C(=O)NC(=S)NCc2ccco2)c1 | . | . | . | . | .
O=C(C1CCCN(S(=O)(=O)c2cnc[nH]2)C1)N1CC(=O)N(CCc2ccccc2)C(=O)C1 (stereo not drawn) | . | . | . | . | .
CCOc1ccccc1C(=O)Nc1cccc(-c2nnc(-c3ccccc3)o2)c1 | . | . | . | . | .
C=CCn1c(SCC(=O)NCc2ccccc2)nnc1-c1ccccc1O | . | 71.3 | 73.6 | . | .
Clc1ccc(C2C3=C(Nc4ncnn42)c2ccccc2CC3)cc1 (stereo not drawn) | . | 79.7 | 68.8 | . | .
Cc1cc(C)n(-c2ccc(C(=O)Nc3cc(C(F)(F)F)ccc3N3CCOCC3)cc2)n1 | . | . | . | . | .
Cc1cc(-c2ccccc2)nc2[n+]1CCN2C | . | . | . | . | .
